Measured values as given in PubChem BioAssay (NCATS).
Values joined by “and” are separate entries in the source; they are usually repeats but may differ in a detail not shown here. Equal entries are not always repeated. A number with no mark means an inactive call. Records with an inconclusive call do not appear. A call without a number means that no potency is given here. Active and inactive are the calls of the source. Unless noted, calls follow the shape of the dose curve; as a rule, active = well fitted curve in either direction with a large enough effect (not every such curve was filed as active); inconclusive = small, poorly fitted or top-dose-only effect, or another doubt; inactive = flat fitted curve, though single readings scatter.

Experiments:
[1] = target: Glucocorticoid receptor (Homo sapiens) (UniProt P04150); experiment: GR-GFP Redistribution (AID 450;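 active = compounds whose dose series gives a full or clear partial fitted curve of increased nuclear translocation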; also: potency is read from the fitted curve at half-maximal effect); details: U2OS GR-GFP nuclear translocation, laser cytometry, 2 h
[2] = target: Glucocorticoid receptor (Homo sapiens) (UniProt P04150); experiment: GR-EFC Redistribution (AID 451; calls by dose curve; also: potency is read from the fitted curve at half-maximal effect); details: CHO-K1 GR-EFC translocation, beta-gal luminescence, 2 h
Procedure, shortened: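 CHO-K1 cells stably expressing nuclear-localized β-gal enzyme acceptor and GR fused C-terminally to the enzyme donor fragment; ligand-driven nuclear translocation restores β-gal by complementation. Compounds titrated up to 46 uM final, 2 h at 37 °C; luminescence read.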

[3] = target: Mitogen-activated protein kinase 10 (Mus musculus) (UniProt Q61831); experiment: JNK3 AlphaScreen Assay (AID 530); details: JNK3 lysate, c-Jun phosphorylation; series mostly up to 57.1 µM;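 also: kinase came from lysate of stimulated human HepG2 cells; signal reports phosphorylation of biotinylated GST-cJun 1-79 at Ser73 with 10 µM ATP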
Procedure, shortened: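 Inhibitors reduce antibody binding to phosphorylated biotin-cJun, lowering AlphaScreen luminescence. Lysates from HepG2 cells pre-activated by IL-1beta plus TNF-alpha supplied JNK3; compounds were titrated.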

[4] = Stat Signaling Pathway (AID 446); details: ME-180 SIE beta-lactamase reporter, IL-6 stimulated, 5 h; series mostly up to 17.2 µM;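 also: ME-180 cervical cancer cells given 40 pM IL-6 alongside compound; SIE-controlled beta-lactamase reporter measured as 460/530 nm FRET emission ratio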
Procedure, shortened: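 Reporter line: ME-180 cervical carcinoma, SIE-beta-lactamase. Treatment: compound with 40 pM IL-6, 5 hrs, 37 C, in low-serum OPTI-MEM with 10 mM HEPES pH 7.3. Detection: 460/530 nm fluorescence.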

[5] = target: 3',5'-cyclic-AMP phosphodiesterase 4B (Homo sapiens) (UniProt Q07343); experiment: qHTS Assay for Inhibitors of PDE-IV (AID 607; active = well fitted activation curve with a large enough effect in the main read-out, with a control signal flat, not every such curve was filed as active; also: potency is read from the fitted curve at half-maximal effect); details: HEK293 ACTOne CNG channel cells, membrane potential fluorescence; series mostly up to 22.9 µM
Procedure, shortened: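 Cell-based read-out of cAMP via a modified cyclic nucleotide-gated channel and membrane potential dye (535/590 nm) in HEK293 cells expressing PDE4 endogenously. Compounds tested up to 22.9 uM final; 100 uM RO 20-1724 reference.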

[6] = Cell Viability - NIH 3T3 (AID 541; active = well fitted curve in the direction sought with a large enough effect; an effect the other way counts as inactive or inconclusive; also: potency is read from the fitted curve at half-maximal effect; nearly all actives have a fitted effect of over 25% in size); details: NIH 3T3 cell viability, qHTS; activity change, negative = cytotoxicity: at 92.2 µM (top of the series)
Procedure, shortened: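 Luminescent ATP signal (CellTiter-Glo) served as the viability read-out after NIH 3T3 cells were exposed to compounds over a concentration range for 40 hr at 37 °C. Hill-equation modelling of concentration-response data gave AC50.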

[7] = Cell Viability - HUV-EC-C (AID 542; active = well fitted curve in the direction sought with a large enough effect; an effect the other way counts as inactive or inconclusive; also: nearly all actives have a fitted effect of over 35% in size); details: HUV-EC-C endothelial cell viability, qHTS; series mostly up to 92.2 µM
Procedure, shortened: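 qHTS cytotoxicity: HUV-EC-C, 1000 cells/well, 5 hr settle, compound 40 hr 37 °C, CellTiter-Glo, luminescence. AC50 via Hill equation.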

[8] = Cell Viability - SH-SY5Y (AID 544; active = well fitted curve in the direction sought with a large enough effect; an effect the other way counts as inactive or inconclusive; also: potency is read from the fitted curve at half-maximal effect; nearly all actives have a fitted effect of over 55% in size); details: SH-SY5Y neuroblastoma cell viability; series mostly up to 92.2 µM
Procedure, shortened: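 Luminescent ATP read-out (CellTiter-Glo) measures loss of viable SH-SY5Y neuroblastoma cells after 40 hr compound exposure at 37 °C. AC50 values derive from standard Hill modelling of qHTS concentration-response data.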

[9] = Cell Viability - Renal Proximal Tubule (AID 545; active = well fitted curve in the direction sought with a large enough effect; an effect the other way counts as inactive or inconclusive; also: potency is read from the fitted curve at half-maximal effect; nearly all actives have a fitted effect of over 40% in size); details: renal proximal tubule cells viability, primary cells of rat origin; activity change, negative = cytotoxicity: at 91.7 µM (top of the series)
Procedure, shortened: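 Viability taken as intracellular ATP (CellTiter-Glo luminescence) after 40 hr, 37 °C compound treatment of primary proximal tubule cells from rat kidney, 1000 cells/well; Hill-equation fits of qHTS concentration-response data gave AC50.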

[10] = Cell Viability - Mesenchymal (AID 546; active = well fitted curve in the direction sought with a large enough effect; an effect the other way counts as inactive or inconclusive;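 also: potency is read from the fitted curve at half-maximal effect; cells exposed to compound for 40 hours before reading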); details: mesenchymal cells viability, qHTS; activity change, negative = cytotoxicity: at 91.7 µM (top of the series)
Procedure, shortened: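 Normal human renal glomerulus-derived kidney mesenchymal cells, 1000 per well in complete medium, were treated with compounds for 40 hr at 37 °C. Viability was read as intracellular ATP by CellTiter-Glo luminescence; AC50 values came from Hill-equation fits of qHTS concentration-response data.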

[11] = Cellular Toxicity (caspase-3) HepG2 (AID 654; active = well fitted curve in the direction sought with a large enough effect; an effect the other way counts as inactive or inconclusive;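 also: cells exposed to compound for 16 hours before reading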); details: HepG2 caspase-3 activation, luminescence, 0% = DMSO only, 100% = tamoxifen; series mostly up to 92.2 µM
Procedure, shortened: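 Cells plated 5 hr at 37 °C, compound added, incubated 16 hr at 37 °C. Caspase-Glo 3/7 reagent followed, 20 min at room temperature, then luminescence read. Activation scored as signal increase; AC50 from Hill fit.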

[12] = Cellular Toxicity (caspase-3) Jurkat (AID 655; active = well fitted curve in the direction sought with a large enough effect; an effect the other way counts as inactive or inconclusive;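 also: potency is read from the fitted curve at half-maximal effect; cells exposed to compound for 16 h at 37 °C before reading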); details: Jurkat caspase-3 activation, luminescence; series mostly up to 92.2 µM
Procedure, shortened: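 Luminescent Caspase-Glo 3/7 read-out (20 min, room temperature) after 16 h compound treatment at 37 C of 5000 Jurkat cells per well. AC50 derived by Hill-equation fitting, scaled between DMSO basal and 100 uM tamoxifen stimulation.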

[13] = Cellular Toxicity (caspase-3) HUV-EC-C (AID 656; active = well fitted curve in the direction sought with a large enough effect; an effect the other way counts as inactive or inconclusive); details: HUV-EC-C cells, caspase-3 activation (apoptosis), vehicle = 0, 100 µM tamoxifen = 100%; series mostly up to 92.2 µM
Procedure, shortened: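 Luminescent Caspase-Glo 3/7 readout after 16 h, 37 °C compound exposure of HUV-EC-C endothelial cells, 1000 per well, complete medium. AC50 derived by Hill fitting, with DMSO as baseline and 100 uM tamoxifen as full activation.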

[14] = Cellular Toxicity (caspase-3) SHSY5Y (AID 657; active = well fitted curve in the direction sought with a large enough effect; an effect the other way counts as inactive or inconclusive); details: SH-SY5Y caspase-3 activation, DMSO zero, 10 µM staurosporine = 100%; series mostly up to 91.7 µM
Procedure, shortened: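 Luminescent Caspase-Glo 3/7 read-out, 1 hr room temperature, follows 16 hours of compound treatment of SH-SY5Y cells at 37 °C. Normalization: DMSO basal, 10 uM staurosporine as 100%; AC50 values from Hill-equation concentration-response fits.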

[15] = Cellular Toxicity (caspase-3) BJ (AID 658; active = well fitted curve in the direction sought with a large enough effect; an effect the other way counts as inactive or inconclusive); details: BJ fibroblasts, luminescence, normalized: DMSO 0%, staurosporine 100%; series mostly up to 91.7 µM
Procedure, shortened: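 Luminescent aminoluciferin-substrate cleavage reports caspase 3/7 activity in normal human BJ fibroblasts after 16 hr compound exposure at 37 °C. Normalized to DMSO (basal) and 10 uM staurosporine (100%); AC50 from Hill fit of concentration-response.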

[16] = Cellular Toxicity (caspase-3) Mesangial (AID 660; active = well fitted curve in the direction sought with a large enough effect; an effect the other way counts as inactive or inconclusive;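 also: combined caspase 3 and 7 activity read by Caspase-Glo luminescence; cells exposed to compound for 16 h before the caspase read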); details: mesangial cells, normalized: DMSO 0%, 100 µM tamoxifen 100%; series mostly up to 91.7 µM
Procedure, shortened: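 Mesangial cells, 1000/well, 5 h settle at 37 °C; compound 16 h, 37 °C; Caspase-Glo 3/7 reagent 20 min RT; luminescence. Norm.: DMSO = 0%, tamoxifen 100 uM = 100%. AC50, Hill fit.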

[17] = Cellular Toxicity (caspase-3) H-4-II-E (AID 663; active = well fitted curve in the direction sought with a large enough effect; an effect the other way counts as inactive or inconclusive;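 also: cells exposed to compound for 16 hr before readout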); details: H-4-II-E rat hepatoma, scaled: DMSO 0%, 100 µM tamoxifen 100%; series mostly up to 92.2 µM
Procedure, shortened: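 Luminescence from caspase-cleaved aminoluciferin substrate, read 20 min after reagent addition, reports caspase 3/7 activation in rat H-4-II-E cells after 16 hr compound exposure. Normalized to DMSO (basal) and 100 uM tamoxifen (100%); AC50 from Hill fits.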

[18] = Cellular Toxicity (caspase-3) Hek293 (AID 664; active = well fitted curve in the direction sought with a large enough effect; an effect the other way counts as inactive or inconclusive;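 also: cells exposed to compound for 16 h at 37 °C before readout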); details: HEK293 caspase-3 activation, DMSO = 0%, 100 µM tamoxifen = 100%; series mostly up to 92.2 µM
Procedure, shortened: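 Cells plated, 5 hr at 37 °C; compounds added; 16 hr at 37 °C; Caspase-Glo 3/7 reagent, 20 min RT; luminescence read. Activation expressed relative to DMSO and 100 uM tamoxifen, AC50 by Hill model.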

Chain of 3',5'-cyclic-AMP phosphodiesterase 4B (Homo sapiens) (Q07343 whole entry, looked up): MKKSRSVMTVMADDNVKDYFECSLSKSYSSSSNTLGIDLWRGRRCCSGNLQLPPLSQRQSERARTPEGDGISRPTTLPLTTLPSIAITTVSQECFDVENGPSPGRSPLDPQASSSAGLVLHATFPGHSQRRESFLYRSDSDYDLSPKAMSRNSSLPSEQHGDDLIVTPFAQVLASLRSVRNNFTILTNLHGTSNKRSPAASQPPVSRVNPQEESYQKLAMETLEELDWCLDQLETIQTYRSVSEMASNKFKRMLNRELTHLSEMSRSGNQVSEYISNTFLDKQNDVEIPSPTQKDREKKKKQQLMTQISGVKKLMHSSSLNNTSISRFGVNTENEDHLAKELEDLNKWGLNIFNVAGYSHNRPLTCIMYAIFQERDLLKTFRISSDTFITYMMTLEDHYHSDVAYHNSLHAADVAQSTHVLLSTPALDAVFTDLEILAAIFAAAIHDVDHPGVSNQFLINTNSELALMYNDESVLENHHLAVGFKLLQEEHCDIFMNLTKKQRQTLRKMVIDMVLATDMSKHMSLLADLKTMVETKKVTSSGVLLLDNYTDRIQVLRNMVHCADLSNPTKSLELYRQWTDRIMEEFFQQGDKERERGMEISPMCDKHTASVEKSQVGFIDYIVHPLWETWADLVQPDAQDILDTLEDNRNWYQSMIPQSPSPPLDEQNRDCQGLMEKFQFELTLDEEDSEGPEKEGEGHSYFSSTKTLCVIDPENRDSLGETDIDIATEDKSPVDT
Chain of Glucocorticoid receptor (Homo sapiens) (P04150 whole entry, looked up, the tested form may be a part): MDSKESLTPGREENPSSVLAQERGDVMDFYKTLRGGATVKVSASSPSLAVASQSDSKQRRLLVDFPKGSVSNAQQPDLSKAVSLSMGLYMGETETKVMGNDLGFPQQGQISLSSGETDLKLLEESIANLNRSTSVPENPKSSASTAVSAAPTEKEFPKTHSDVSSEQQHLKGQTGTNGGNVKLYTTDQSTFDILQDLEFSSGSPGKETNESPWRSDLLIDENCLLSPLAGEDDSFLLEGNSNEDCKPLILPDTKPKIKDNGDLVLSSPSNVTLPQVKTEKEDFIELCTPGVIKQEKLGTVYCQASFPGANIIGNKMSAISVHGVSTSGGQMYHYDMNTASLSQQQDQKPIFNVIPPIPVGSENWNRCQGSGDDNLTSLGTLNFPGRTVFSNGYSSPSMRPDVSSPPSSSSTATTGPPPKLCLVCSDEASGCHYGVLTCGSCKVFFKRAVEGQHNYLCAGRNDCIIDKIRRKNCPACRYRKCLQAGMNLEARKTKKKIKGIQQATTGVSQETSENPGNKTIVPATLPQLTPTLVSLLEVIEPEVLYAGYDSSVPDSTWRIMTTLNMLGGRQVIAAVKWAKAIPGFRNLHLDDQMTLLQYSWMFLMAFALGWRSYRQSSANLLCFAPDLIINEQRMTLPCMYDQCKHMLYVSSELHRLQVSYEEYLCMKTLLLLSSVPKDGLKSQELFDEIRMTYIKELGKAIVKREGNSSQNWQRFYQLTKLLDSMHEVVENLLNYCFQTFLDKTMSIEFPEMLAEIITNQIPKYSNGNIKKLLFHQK

Structure (SMILES): COc1cc2c(cc1OC)-c1cc(=Nc3c(C)cc(C)cc3C)n(C)c(=O)n1CC2
- Potency [1]: > 46 µM
- Potency [2]: > 46 µM
- Potency [3]: inactive

Structure (SMILES): CCN(CC)CC(=O)Nc1c(C)cccc1C
- outcome [4]: inactive
- Potency [3]: inactive
- Potency [5]: inactive

Structure (SMILES): CN(C)CCCN1c2ccccc2Sc2ccccc21
- outcome [4]: inactive
- Potency [3]: inactive
- Potency [5]: inactive

Structure (SMILES): C[N+](C)(C)CCOC(N)=O
- outcome [4]: inactive
- Potency [3]: inactive

Structure (SMILES): COc1ccc([C@@H]2Sc3ccccc3N(CCN(C)C)C(=O)[C@@H]2OC(C)=O)cc1
- Potency [1]: > 46 µM and > 20.6 µM
- Potency [2]: > 46 µM
- Potency [5]: inactive

Structure (SMILES): Nc1ncn([C@@H]2O[C@H](CO)[C@@H](O)[C@H]2O)c(=O)n1
- Potency [3]: inactive
- Potency [6]: 5.01 µM (active)
- Potency [7]: inactive
- Potency [8]: 6.31 µM (active)
- Potency [9]: 15.8 µM (active)
- Potency [10]: 31.6 µM (active)
- outcome [11]: inactive
- Potency [12]: 2 µM (active)
- outcome [13]: inactive
- outcome [14]: inactive
- outcome [15]: inactive
- outcome [16]: inactive
- outcome [17]: inactive
- outcome [18]: inactive

Structure (SMILES): CCN1CCC[C@H]1CNC(=O)c1c(O)c(Cl)cc(Cl)c1OC
- Potency [3]: inactive
- Potency [5]: inactive

Structure (SMILES): O=C(O)CCCCCCCC(=O)O
- Potency [3]: inactive
- Potency [5]: inactive

Structure (SMILES): C[n+]1cc2c3c(ccc2c2ccc4cc5c(cc4c21)OCO5)OCO3
- Potency [1]: 6.57 µM (active)
- Potency [2]: > 46 µM and > 20.6 µM
- Potency [3]: inactive
- Potency [5]: inactive

Structure (SMILES): CCOC(=O)c1cnc2c(cnn2CC)c1NN=C(C)C
- outcome [4]: inactive
- Potency [5]: 0.951 µM (active)
